# Assay outcomes deposited in PubChem by several laboratories.
# Rpn11 block: inhibitors of human proteasome Rpn11 | O00487 | human 26S proteasome, Ub4-pepOG fluorescence polarization; 20S core pre-blocked with epoxomicin | inhibition, % at 20 µM | 360,000 tested, 0.59% active | AID 588493;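 active means inhibition at 20 µM, scaled to each plate's controls, above about 33%, limit read from the data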
# PREPL inh: inhibits the human prolyl oligopeptidase-like enzyme; recombinant PREPL, fluorescence polarization activity-based probe; inhibition, % at 5.96 µM; 320,000 tested, 0.68% active; AID 2751;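 further: 0% = enzyme with DMSO and 100% = wells lacking enzyme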
# PP5 inh: PP5 (human) phosphatase inhibition; P53041; purified PP5c, OMFP substrate fluorescence; inhibition, % at 6.7 µM; 320,000 tested, 0.18% active; AID 1987;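 active means inhibition above the campaign's mean inhibition across all tested compounds plus 3 SD, cut at about 9.5% in these data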;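 further: 0% = DMSO only and 100% = 100 µM cantharidin control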
# NadD block: blocks S. aureus nicotinate mononucleotide adenylyltransferase. inhibition, % at 20 µM. purified NadD enzyme, colorimetric absorbance read-out. 360,000 tested, 0.78% active; in the data active means inhibition above about 26%
# PP1 counter: PP1-alpha (human) inhibition in PP5 counter-screen | purified PP1alpha, OMFP fluorescence | inhibition, % at 6.7 µM | 320,000 tested, 0.9% active;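 active means inhibition above the mean inhibition of all tested compounds plus 3 SD, computed separately for each screening campaign, cut at about 15% in these data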
# PREPL inh cf: human PREPL inhibition, confirmation; shares compounds with PREPL inh; recombinant PREPL, fluorescence polarization activity probe; inhibition, % at 5.96 µM; 2,000 tested, 67% active;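 further: 0% = protein with DMSO and 100% = wells lacking protein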
# The depositor's hits bear a star; · = no result given. Hits are enriched below; roughly 2.4% of the tested compounds scored in any of these assays. Unless noted, no stated cut-off is given here; in the data, active means inhibition above about 43%; inactive means the rest.
SMILES,Rpn11 block,PREPL inh,PP5 inh,NadD block,PP1 counter,PREPL inh cf
O=C(CN1CCCCC1)Nc1nnc(-c2ccccc2)s1,1,-2,1,3,-2,·
Cc1ccc(Nc2nc(N)nc(CSC(=S)N3CCN(c4ccccc4)CC3)n2)cc1,0,64*,2,4,7,34
CC1=C(C(=O)OC(C)C)C(c2cccs2)NC(=S)N1 (stereo not drawn),-2,0,3,7,1,·
O=C(NCc1ccc(F)cc1)c1cc(C2CCCN(C(=O)c3cccs3)C2)on1 (stereo not drawn),6,·,·,-3,·,·
COc1cc(-c2cc(NC(C)=O)c3ncc(-c4ccc(C(C)=O)cc4)n3c2)cc(OC)c1OC,8,·,·,2,·,·
CC(/C=C/c1ccco1)=N\NC(=O)c1cccnc1,4,15,4,6,-3,·
Cc1ccc(CN2CCSc3ccc(C(=O)NCC4CCCO4)cc32)cc1 (stereo not drawn),5,43*,5,0,-1,40
C#CCOCCOCCOCCNc1nc(N2CCN(C(=O)[C@H]([C@@H](C)CC)n3cc([C@@H](N)CO)nn3)CC2)nc(N2CCN(C(=O)[C@H](Cc3ccc(O)cc3)n3cc([C@@H](N)C(C)CC)nn3)CC2)n1 (stereo partly drawn),1,19,2,0,3,·
C#CCOCCOCCOCCNc1nc(N2CCN(C(=O)[C@H](CCCN=C(N)N)n3cc(C(N)[C@H](C)CC)nn3)CC2)nc(N2CCN(C(=O)[C@H](CCCN=C(N)N)n3cc(C(N)[C@@H](C)CC)nn3)CC2)n1 (stereo partly drawn),-19,44*,·,0,·,33
C/C(=N\NC(=O)C1CCCN(S(=O)(=O)c2ccccc2)C1)c1cccnc1 (stereo not drawn),-4,-9,2,2,-7,·
O=S(=O)(Nc1cc2nc3ccccc3nc2n1Cc1ccccc1)c1ccc(Cl)cc1,-2,50*,10,24,13,42
O=C(NCCCN1CCN(Cc2ccccc2)CC1)C1CCN(c2nnc(-n3cccc3)s2)CC1,-2,44*,1,-1,-1,32
CC(C)C(=O)NC(=S)/C=C1/N(C)c2ccccc2C1(C)C,·,-17,-1,7,-6,·
Cc1ccc(C(=O)N2CCN(c3ccc(NC(=O)COc4ccccc4C)cc3)CC2)cc1,-1,52*,1,5,-6,51*
CCOC(=O)[C@H]1[C@H]2COc3ccc(Cl)cc3[C@@H]2N2C(=O)[C@@H](C)NC(=O)[C@@]12C,-1,9,·,-3,·,·
C#CCOCCOCCOCCNc1nc(N2CCN(C(=O)[C@H]([C@@H](C)CC)n3cc([C@@H](N)Cc4ccc(O)cc4)nn3)CC2)nc(N2CCN(C(=O)[C@H](Cc3cc4ccccc4[nH]3)n3cc([C@@H](N)C(C)CC)nn3)CC2)n1 (stereo partly drawn),·,53*,3,·,11,48*
Cc1ccc(N=Cc2sc(O)c3ccccc23)cc1,·,50*,1,-4,-6,54*
Brc1csc(/C=N/Nc2nc3ccccc3s2)c1,5,54*,2,12,1,41
Cc1ccc(-c2nc3ccccc3s2)cc1NC(=S)NC(=O)/C=C/c1ccco1,1,6,5,24,1,·
Cc1ccc(N(C(=O)CNC(=O)c2ccco2)C(C(=O)NC2CCCCC2)c2ccncc2)c(C)c1 (stereo not drawn),1,0,0,2,0,·
Cc1cc(C(=O)N2CCC2(C)C(=O)NS(=O)(=O)c2cccc(OC(F)F)c2)nn1C (stereo not drawn),-4,·,·,7,·,·
COc1cc(/C=C(\C#N)C(=O)c2ccc(O)c(O)c2)cc(I)c1O,·,56*,0,2,3,25
